From PubChem
Abeta yeast res – A-beta toxicity reversal in yeast. yeast expressing A-beta42, growth rescue, OD600, 48 h; response scale: 0% DMSO, 100% iron-clioquinol control. Potency, µM (top dose mostly 46.1 µM), most hits filed as activators. actives 0.063% (n = 410,000); note: nearly all actives have a fitted effect of over 55% in size
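Growth rescue measured by 600 nm absorbance after 48 h yeast culture at 30 C with compound. Values normalized between DMSO and an equimolar ferric chloride plus clioquinol control.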
aSyn rescue – rescues yeast growth from alpha-synuclein toxicity | Yeast expressing alpha-synuclein, growth rescue, BacTiter-Glo, 24 h | Potency, µM (highest dose often 46.1 µM), actives largely listed as activators | actives 0.14% (n = 370,000); note: nearly all actives have a fitted effect of over 65% in size
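Screening used galactose-induced yeast with toxic alpha-synuclein levels, exposed to compound for 24 hr at 30 deg C. Cell growth, read with BacTiter-Glo luminescence, gave the measured signal.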
TDP-43 yeast inh – rescues yeast growth from TDP-43 toxicity; actives 1.8% (n = 410,000); AID 652104; TDP-43 expressing yeast growth rescue, BacTiter-Glo, 24 h; Potency, µM (series often up to 46.1 µM), usual class: activators; note: nearly all actives have a fitted effect of over 50% in size
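Cell-based yeast growth screen: TDP-43 expression induced in galactose, inoculum OD600=0.02 after raffinose pregrowth to mid-log. Read-out BacTiter-Glo luminescence at 24 hr, 30 deg C; inhibition of toxicity seen as signal increase.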
FUS suppressor – rescues growth of FUS-expressing yeast. S. cerevisiae FUS-expressing, growth rescue, OD600, 24 h. Potency, µM (highest dose often 76.6 µM), most hits filed as activators. actives 0.24% (n = 390,000); note: nearly all actives have a fitted effect of over 55% in size
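Read-out: OD at 600 nm after 24hr at 30C, reporting rescue of FUS-induced yeast toxicity. Cells at OD 0.005 in galactose (2%) minimal medium; compounds tested in a dilution series; CP55940 titration from 92uM final as control.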
Numbers stand for hits; – = inactive; ? = inconclusive; · = no result given; [ ] = another dose, or the depositor's remark. Only some compounds are listed: those with a hit (about 2.1% of all), similar ones and a draw of the others. Calls come from the whole dose curve; as a rule, active = well fitted curve in the direction sought with a large enough effect; inconclusive = small, poorly fitted or top-dose-only effect, or another doubt; inactive = no such curve, though single readings can be large; an effect the other way counts as inactive or inconclusive.

SMILES	Abeta yeast res	aSyn rescue	TDP-43 yeast inh	FUS suppressor
Cc1cc(C)n2nc(SCc3ccc(F)cc3Cl)nc2n1	–	–	11µM	–
CCCCOc1ccc(-c2nnc(-c3ccncc3)o2)cc1	–	–	20µM	–
Cc1ccc(C#N)c(SCCN2CCCCC2)n1	–	–	–	–
CNC(=S)N1N=C(c2ccc(C)cc2)CC1c1ccc(OC)c(OC)c1 (stereo unspecified)	–	–	–	–
Cc1cccc(NC(=S)/N=C(\N)Nc2nc(C)c3ccccc3n2)c1	?	–	20µM	–
Cc1ccc(NC(=O)CC2COc3ccccc3O2)cc1 (stereo unspecified)	–	–	–	–
COc1ccc(-c2nnn3c2nc(N2CCCC(C)C2)c2ccccc23)cc1 (stereo unspecified)	–	·	–	–
N#Cc1c(-c2ccc(Cl)cc2)nc2n(c1=O)CCCS2	–	–	11.2µM	–
S=C(NCc1ccccc1)C(=S)NCc1ccccc1	8.9µM	–	–	–
CCCOc1ccc(/C(O)=C2/C(=O)C(=O)N(CCCOC)C2c2ccncc2)cc1 (stereo unspecified)	–	–	–	–
CCCCN(C(C)=O)c1c(CC)nc2ccc(C(=O)Nc3cccc(OCC(=O)N(C)C)c3)cn12	–	–	–	–
Cn1c(N2CCOCC2)nc2c1c(=O)n(Cc1ccc(Cl)cc1)c(=O)n2C	–	–	–	–
COc1ccc(-c2csc(NC(=O)CSCC(=O)Nc3cc(C)on3)n2)cc1	–	–	–	·
Cn1ncc(Cl)c1C(=O)N1CCN(c2ccc(Cl)c(Cl)c2)CC1	–	–	13µM	?
CCCCCCCCN1C(=O)[C@@H](CC(=O)N2CCCC2)C[C@@]2(C(=O)OC)C1=C[C@H](C(C)C)O[C@@H]2C1CC1	·	·	·	13µM
CNC(=O)NC(=O)CSc1cccc(C(F)(F)F)c1	–	–	–	–
CC(C)(N[C@@H](Cc1c[nH]c2ccccc12)C(=O)NCC(c1ccccc1)c1ccccc1)C(=O)NC1CCCCC1	·	·	·	14µM
CC1CCc2nc(NC(=O)Cc3cccs3)sc2C1 (stereo unspecified)	–	–	28µM	–
CC(=O)Nc1ccc(C(=O)N2CCCCC2c2cc(C(=O)Nc3cccc4c3CCCC4)no2)cc1 (stereo unspecified)	–	–	?	?
COc1ccc(C(=O)N2c3ccccc3C=CC2C#N)cc1 (stereo unspecified)	–	–	–	–
CC1C=Cc2ccccc2N1C(=O)c1ccccc1 (stereo unspecified)	–	–	–	–
O=[N+]([O-])c1ccc(/C=N/Nc2nc(N3CCCCC3)nc(N3CCCCC3)n2)cc1	–	–	–	–
CC(C)CN=C(NS(=O)(=O)c1ccccc1)C(Cl)(Cl)Cl	–	–	11µM	?
CCOC(=O)c1c(N)sc2c1CCC1C(=O)N(C3CCCCC3)C(=O)C21 (stereo unspecified)	–	–	–	28µM
O=C(Nc1ccccc1N1CCCC1)c1cccc(F)c1	–	–	–	–
SMILES	Abeta yeast res	aSyn rescue	TDP-43 yeast inh	FUS suppressor
CC(C)Cc1cc(C(=O)N2CCN(c3ccc(F)cc3)CC2)no1	–	–	22µM	–
CC(C)CNS(=O)(=O)c1ccc(S(=O)(=O)N2CCCN(Cc3ccccc3)C2)cc1	–	–	–	–
O=C(N/N=C\c1ccc(Cl)s1)C1COc2ccccc2O1 (stereo unspecified)	?	–	17.8µM	–
COCc1cccc(-c2csc(C(O)c3ccc(F)c(F)c3)n2)c1 (stereo unspecified)	–	?	20µM	–
Cc1ccc(CS(=O)(=O)c2ncc(Cl)c(C(=O)Nc3nc4ccc(C)cc4s3)n2)cc1	–	·	?	–
Cc1cc(C)c2cc(C#N)c(NCCCNC(=O)c3ccncc3)nc2c1	–	–	–	–
CC(C)(C)n1nnnc1C(c1cc2ccccc2o1)N1CCN(C(=O)OCc2ccccc2)CC1 (stereo unspecified)	–	–	–	?
COc1cccc(CNC(=O)C(Cc2ccccc2)n2cccc2)c1 (stereo unspecified)	–	–	–	–
Clc1ccc(SCc2cc(N3CCOCC3)nc(-c3ccccn3)n2)cc1	12.6µM	–	–	–
N/C(=N\OC(=O)Cc1cccs1)c1cccc([N+](=O)[O-])c1	–	–	11µM	–
CNC(=O)c1ccc(-c2sc3nc(N4CCOCC4)c4c(c3c2N)CCCC4)o1	–	–	22µM	7.1µM
Cc1cc(C)n2nc(C(=O)OCC(=O)Nc3ccc(Cl)cc3)nc2n1	–	–	–	–
